Laboratory results reported in the OligoGym collection.

Target: TACR1
Test: pooled miR-30 sensor sort-seq; sequence = guide strand
Conditions: shRNA
Further: reference of the scale not given here.

| Sequence | sensor-assay potency score (higher = more potent) |
| --- | --- |
| TTGAGTAGTAGCCCTGGGGGAA | -0.65 |
| TTCGTCACTGTCCTCATTCTTT | -0.603 |
| TGGTCTTGGAGTCACTTCGTGA | -1.54 |
| TTTCTCATAAATCTTGTTCGGA | 0.392 |
| TAGAACAGGCCGTAGTACCATT | -1.05 |
| TAGGTGAAGTTCACCACTGTAT | -0.204 |
| TAGATCAGCACAGTCACACAGA | -0.182 |
| TTCTCATAAATCTTGTTCGGAT | -0.905 |
| TGACTTTGTACACACTGCCCTG | -1.2 |
| TAGTTCGTCACTGTCCTCATTC | -0.77 |
| TCGATCATGCACACGACTCTGC | 0.106 |
| TCGTTGTGGACAGCATAGGTGA | -1.11 |

Target: TAF3
Test: as above
Conditions: shRNA

| Sequence | sensor-assay potency score (higher = more potent) |
| --- | --- |
| TTCAGCTTCAGGACTATCCAGT | -0.217 |
| AATAACACAACATCTAGCGTGT | 0.896 |
| TAACACAACATCTAGCGTGTCC | 0.323 |
| TTCTTGTTCGCACACTTGGGGC | -1.41 |
| TATCTTTATCTTTCTTGCCTTT | -0.809 |
| TTTATCTGCTACCACAGCCTTT | -0.868 |
| TTGATTTTAAACTTGTAGGGAT | 0.554 |
| TTCTTGAGAAGACACAATGGGT | -1.17 |
| TAAACTTGTAGGGATCTGCCTC | 0.187 |
